# Results published in PubChem BioAssay AID493034 (The Scripps Research Institute Molecular Screening Center, 2011).
# About 2,200 (92%) of roughly 2,400 compounds were called active.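 How the source made its calls: active means mean inhibition over triplicate runs exceeds the cutoff derived for the earlier primary screen (cut at about 25% in these data); inactive means the rest.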 So high a share suggests a set chosen from earlier hits. Some of the results follow.
# Molecular target: Platelet-activating factor acetylhydrolase IB subunit alpha2 (Homo sapiens) (UniProt P68402)
# Assay: PAFAH1B2 inhibitors, confirmation, biochemical, fluorescence polarization, FP-rhodamine probe, triplicate (AID 493034);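 further: 0% = enzyme with DMSO and 100% = wells lacking PAFAH1B2 protein; inhibitors lower polarization by leaving the probe unbound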
# Conditions: recombinant PAFAH1B2, FP-rhodamine probe fluorescence polarization; at 3.39 µM; stronger effect = higher value
# Sequence of Platelet-activating factor acetylhydrolase IB subunit alpha2 (Homo sapiens) (P68402 whole entry, looked up): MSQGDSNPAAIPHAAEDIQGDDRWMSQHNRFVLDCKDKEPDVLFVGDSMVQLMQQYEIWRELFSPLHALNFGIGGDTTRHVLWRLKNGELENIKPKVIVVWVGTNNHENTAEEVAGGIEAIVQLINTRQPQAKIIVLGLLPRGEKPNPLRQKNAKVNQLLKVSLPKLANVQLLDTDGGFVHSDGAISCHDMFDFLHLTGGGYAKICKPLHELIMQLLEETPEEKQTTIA
row,Compound,inhibition
1,OC(c1ccccc1)(c1ccc(F)cc1)C(c1ccccc1)N1CCOCC1 (stereo not given),21.9% (inactive)
2,O=C(O)c1[nH]c2ccccc2c1C(c1c(F)cccc1Cl)c1c(C(=O)O)[nH]c2ccccc12,33.3% (active)
3,O=C(NNC(=O)C12CC3CC(CC(C3)C1)C2)c1cccc([N+](=O)[O-])c1,18.9% (inactive)
4,CNc1nc(NCCOC23CC4CC(CC(C4)C2)C3)nc(OCC(F)(F)F)n1,22.2% (inactive)
5,CCCC(=O)Nc1sc(-c2ccccc2)c(-c2ccccc2)c1C(=O)O,43.5% (active)
6,O=C(N/N=C/c1cc([N+](=O)[O-])ccc1O)Nc1ccccc1,16.1% (inactive)
7,CC(C)c1ccc(C(C)NCCS(=O)(=O)c2ccc(Cl)cc2)cc1 (stereo not given),18.1% (inactive)
8,NC1=NC(=O)/C(=C/c2cn(CCC(=O)O)nc2-c2ccc(Cl)cc2)S1,24.1% (active)
9,CC(C)C1Nc2c(O)cc(Cl)c([N+](=O)[O-])c2C2C=CCC21 (stereo not given),39.4% (active)
10,Cc1nc2ccccn2c1-c1ccnn1S(=O)(=O)c1ccc(F)cc1,22.7% (inactive)
11,Cc1c(N=C2C=C(Br)C(=O)C(Br)=C2)c(=O)n(-c2ccccc2)n1C,20.8% (inactive)
12,O=C(COC(=O)C12CC3CC(CC(Br)(C3)C1)C2)Nc1cccnc1Cl,36.7% (active)
13,S=c1[nH]cnc2sc(-c3ccccc3)cc12,37.9% (active)
14,O=C(COC(=O)C12CC3CC(CC(Br)(C3)C1)C2)Nc1c(F)cccc1F,35.8% (active)
15,CC1(C)C(=O)N(c2ccccc2)C1c1ccccc1O (stereo not given),36.5% (active)
16,CCCCN(CC)C(=O)Cc1c(C(=O)O)[nH]c2ccc(Cl)cc12,41.1% (active)
17,Cc1ccc(NS(=O)(=O)c2cc([N+](=O)[O-])ccc2NNC(=S)Nc2cccc(Cl)c2)c(C)c1,30.2% (active)
18,O=c1[nH]c2c(s1)C(c1ccco1)C1C3CCC(C3)C1S2 (stereo not given),51.9% (active)
19,Cc1ccc(S(=O)(=O)N2CCC(=O)N(C(COC(=O)Nc3ccccc3)Cc3ccccc3)CC2)cc1 (stereo not given),32.5% (active)
20,N#Cc1c(NC(=O)C2CC=CCC2C(=O)O)sc2c1CCCCCC2 (stereo not given),41.1% (active)
21,O=C(NNS(=O)(=O)c1ccc(Cl)cc1)c1cc(-c2ccccc2)nc2ccccc12,54.4% (active)
22,O=C(NCC(c1ccco1)N1CCCCC1)c1ccc(COc2ccc(Cl)cc2)cc1 (stereo not given),20% (inactive)
23,COc1ccc(S(=O)(=O)Nc2ccc3c(c2)C(=O)N([C@@H](C)CO)C[C@H](C)[C@H](CN(C)S(=O)(=O)c2ccc(F)cc2)O3)cc1,22.2% (inactive)
24,Clc1ccc(SCCn2ccnc2)cc1,37.8% (active)
25,NS(=O)(=O)c1cccc(NC(=O)CC23CC4CC(C2)CC(CC(=O)Nc2cccc(S(N)(=O)=O)c2)(C4)C3)c1,27.4% (active)
26,COc1ccc([N+](=O)[O-])cc1N(CC(=O)NCCSc1ccc(C)cc1)S(C)(=O)=O,22.5% (inactive)
27,CC12CC3CC(C)(C1)CC(C(=O)N1CCN(C(=O)c4ccco4)CC1)(C3)C2,16.1% (inactive)

row,Compound,inhibition
1,CNC(=O)c1cc(C(=O)c2ccc(Cl)cc2)c(Br)[nH]1,14% (inactive)
2,O=[N+]([O-])c1cc(-c2cnc3ccccc3n2)ccc1Oc1ccc(Br)cc1,51.6% (active)
3,CC(C)(C)[C@H]1COC(=O)[C@@H](Cc2ccc(F)cc2)C/C=C\C[C@@H](CC(=O)N[C@@H](CO)Cc2ccccc2)C(=O)N1,32.7% (active)
4,CCc1ccc(-c2nc(CSCC(=O)N3CCN(c4ccccn4)CC3)c(C)o2)cc1,53% (active)
5,CCOc1cc2[nH]c(=O)n(CCCC(=O)NCc3ccc(OC)cc3)c(=O)c2cc1OCC,3.79% (inactive)
6,O=c1[nH]c(CCl)nc2cc(-c3ccc(Cl)cc3)sc12,61% (active)
7,O=C(CNC(=O)OCc1ccccc1)Oc1cc2oc(=O)cc(-c3ccccc3)c2cc1Cl,50.6% (active)
8,COC(=O)c1cc(NS(=O)(=O)c2ccc(N3CCCCCC3)c([N+](=O)[O-])c2)cc(C(=O)OC)c1,23.8% (inactive)
9,Cn1c(COc2ccc(Cl)cc2)nnc1SCc1ncc(-c2ccccc2)o1,22.4% (inactive)
10,O=C1NC[C@@H](c2ccccc2)OC(=O)[C@@H](Cc2ccc(F)cc2)CC/C=C/C[C@H]1CC(=O)N(CCO)Cc1ccccc1,57.9% (active)
11,Cc1ccc(S(=O)(=O)Oc2ccc(C3C4=C(CCCC4=O)N(CCC(=O)O)C4=C3C(=O)CCC4)cc2Cl)cc1,33.9% (active)
12,C=C1C(=O)[C@@]23[C@H](O)C[C@@H]4C(C)(C)CC[C@H](O)[C@]4(C)[C@@H]2C[C@H](O)[C@@H]1[C@H]3O,69.2% (active)
13,O=C(O)C1=CC[C@@H](c2ccc(Cl)cc2)N(S(=O)(=O)c2ccc(Cl)cc2)[C@H]1c1ccc(Br)cc1,86.3% (active)
14,Nc1nc(C2CCCCC2)cs1,55.7% (active)
15,Cc1ccc([C@@H]2CC=C(C(=O)O)[C@H](c3ccc(C(C)(C)C)cc3)N2S(=O)(=O)c2ccc(C)cc2)cc1,95.5% (active)
16,N#C/C(=C\c1cc2c(cc1Br)OCO2)c1ccc(C(=O)O)cc1,23.6% (inactive)
17,CC(Sc1ccc(S(=O)(=O)N2CCN(C)CC2)cn1)C(=O)NC1(C#N)CCCCC1 (stereo not given),22.4% (inactive)
18,Cc1ccc(S(=O)(=O)N2[C@@H](c3ccc(Cl)cc3)C(C(=O)O)=CC[C@H]2c2ccc(C(C)C)cc2)cc1,95.9% (active)
19,N#Cc1c(-c2ccccc2)nc(SCC(=O)Nc2ccc(OC(F)(F)Cl)cc2)[nH]c1=O,76.1% (active)
20,COc1ccc(NC(=O)Nc2cccc3c2O[C@H](CN(C)C(=O)Nc2ccc(C(F)(F)F)cc2)[C@@H](C)CN([C@H](C)CO)C3=O)cc1,56.9% (active)
21,CC(C)C(C(=O)Nc1nccs1)c1ccc(Cl)cc1 (stereo not given),17.2% (inactive)
22,CC(NCc1ccc(OCc2ccc(Cl)cc2)cc1)C(O)c1ccccc1 (stereo not given),68.7% (active)
23,Cc1ccc(C)c(Cn2nnc3c(=O)[nH]c(C(=O)NCC4CCCO4)nc32)c1 (stereo not given),5.01% (inactive)
24,CC(NC(=O)c1cc2cc(Br)ccc2oc1=N)c1ccccc1 (stereo not given),21.8% (inactive)
25,Cc1ccc(NC(=O)CN(C)C(=O)c2ccc3[nH]c4c(c3c2)CC(C)CC4)cc1 (stereo not given),47.5% (active)
26,O=C(O)CC1c2ccccc2CCN1S(=O)(=O)c1ccc(F)cc1 (stereo not given),19.8% (inactive)
27,CCC(=O)Nn1cnc2c(c1=O)C1(CCCCC1)Cc1ccccc1-2,19.9% (inactive)

row,Compound,inhibition
1,O=C(CCN1C(=O)/C(=C/c2ccccc2Cl)SC1=S)NC1=NCCS1,6.52% (inactive)
2,CC(C)(C)Cc1nnc(NS(=O)(=O)c2ccc(F)cc2)s1,20.3% (inactive)
3,COc1ccccc1NC(=O)C(=O)NNS(=O)(=O)c1ccc2ccccc2c1,23.4% (inactive)
4,O=C(O)CCc1ccc(-c2ccc(Br)cc2)n1-c1ccc(O)cc1,31.6% (active)
5,O=C(Oc1ccc(-c2ccccc2)cc1)c1ccco1,23.7% (inactive)
6,COc1ccccc1N1CCN(S(=O)(=O)c2ccc(Cl)cc2)CC1,24.1% (inactive)
7,Cc1ccccc1C(=O)N1CCN(c2ccc(NC(=O)CSc3ccc(Cl)cc3)cc2)CC1,23.5% (inactive)
8,Nc1n[nH]c2c1C1(CCCCC1)Cc1ccccc1-2,22% (inactive)
9,O=C(CSc1n[nH]c(-c2ccc(S(=O)(=O)N3CCCCC3)cc2)n1)Nc1nccs1,44.6% (active)
10,Cc1ccc(S(=O)(=O)N2[C@@H](c3ccccc3)C(C(=O)O)=CC[C@H]2c2cccc(C)c2)cc1,21.1% (inactive)
11,C=C[C@]1(C)C=C2CC[C@H]3[C@@](C)(CCC[C@@]3(C)C(=O)O)[C@@H]2CC1,30.9% (active)
12,CC(=O)NN1C(=O)/C(=C/c2ccc(C(C)C)cc2)SC1=S,28.4% (active)
13,Cc1ccc(S(=O)(=O)NC(=O)Nc2nc(-c3ccc(F)c(F)c3)cs2)cc1,9.68% (inactive)
14,CN(C)C(=O)NC1CCCCCCCCCCC1,22.7% (inactive)
15,O=C(O)CN1C(=O)C2C3CC(C2C1=O)C1C(c2ccc(Cl)cc2)c2sc(=O)[nH]c2SC31 (stereo not given),37.1% (active)
16,O=C(Nc1ccc(N2CCOCC2)cc1)C1(c2ccc(Cl)cc2)CCC1,78.4% (active)
17,Cc1ccc(CN2[C@@H](CC3CCCCC3)COCCS2(=O)=O)cc1,23.1% (inactive)
18,Cc1ccc(-c2csc(N)n2)cc1,63.1% (active)
19,C=CCn1c(-c2cccn(Cc3ccc(Cl)cc3)c2=O)n[nH]c1=S,22.8% (inactive)
20,CCC(Sc1nc(-c2cccc(OC)c2)c(C#N)c(=O)[nH]1)C(=O)Nc1nnc(C(C)C)s1 (stereo not given),34.6% (active)
21,O=C(COC(=O)C12CC3CC(CC(Br)(C3)C1)C2)Nc1ccc2[nH]c(=O)[nH]c2c1,31.2% (active)
22,O=S(=O)(c1ccc(Cl)cc1)N1CCCC(C(F)(F)F)C1 (stereo not given),22.5% (inactive)
23,NC(=O)CSc1ccc(Br)cc1,39.5% (active)
24,CC1CCN(S(=O)(=O)c2ccc(NC(=O)Cc3cccs3)cc2)CC1,19.6% (inactive)
25,CC(C)CC(C(=O)O)N1C(=O)C2C3CC(C2C1=O)C1C(c2ccccc2)c2sc(=O)[nH]c2SC31 (stereo not given),39.3% (active)
26,Oc1ccc(C23CC4CC(CC(C4)C2)C3)cc1O,33.2% (active)
